ST2 IL33 inh – blocks human ST2 binding to IL-33; Q01638; inhibition, % for hits at 17 µM; 78,000 tested, 2.3% active; AlphaLISA ST2-Fc/biotin-IL-33 interaction, 1 h; in the data active = inhibition above about 30%
Target sequence (Q01638 whole entry, looked up): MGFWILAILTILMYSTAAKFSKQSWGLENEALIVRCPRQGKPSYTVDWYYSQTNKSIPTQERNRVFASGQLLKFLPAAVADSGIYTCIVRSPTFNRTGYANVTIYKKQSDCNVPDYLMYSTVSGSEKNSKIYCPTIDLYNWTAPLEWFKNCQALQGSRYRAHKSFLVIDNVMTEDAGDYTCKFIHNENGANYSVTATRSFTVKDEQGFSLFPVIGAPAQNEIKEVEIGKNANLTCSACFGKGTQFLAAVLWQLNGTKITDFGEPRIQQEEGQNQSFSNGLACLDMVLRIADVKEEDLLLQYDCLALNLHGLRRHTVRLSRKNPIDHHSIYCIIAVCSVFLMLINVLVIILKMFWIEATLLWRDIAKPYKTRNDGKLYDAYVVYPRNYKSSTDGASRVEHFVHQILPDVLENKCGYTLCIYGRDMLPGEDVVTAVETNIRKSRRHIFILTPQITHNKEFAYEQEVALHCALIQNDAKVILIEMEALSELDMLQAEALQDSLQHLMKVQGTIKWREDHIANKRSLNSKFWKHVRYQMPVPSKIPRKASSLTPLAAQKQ
The depositor's hits bear a star; i = inactive; ! = not active in a repeat. The full list was thinned out, with hits kept by preference.

SMILES	ST2 IL33 inh
O=C1NC(=O)/C(=C\c2ccc(Cl)cc2Cl)S1	31.0%*
c1cnc(-c2cc(NC3CCNCC3)nc3[nH]ccc23)cn1	33.0%*
Cc1sc2nc3n(sc4nc5sc(C)c(C)c5c(=O)n43)c(=O)c2c1C	i
COc1cc(/C=C2/C(=O)N(c3ccc(Cl)c(Cl)c3)N=C2C)cc(OC)c1O	35.0%*
CC1=CC(=NC(=NS(=O)(=O)c2ccc(C)cc2)c2ccccc2)C(C)=CC1=O	44.0%*
COc1ccc(Cl)cc1NC(=O)CCC1CCCN(C(=O)c2csc(C)n2)C1 (stereo not drawn)	i
Cn1c(=O)[nH]c(=O)c2c1nc(CN1CCOCC1)n2Cc1ccccc1Cl	i
COc1cc(C=Nc2ccc(S(=O)(=O)Nc3ccccn3)cc2)cc(OC)c1OC	i
Cc1n[nH]c(C)c1CCC(=O)N1CCc2c(nc(N(C)C)[nH]c2=O)C1	i
Cc1cc(C)c2nc3c(c(N)c2c1)CCN3C	i
O=C1C=CC(=NOS(=O)(=O)c2ccc(Cl)cc2)C=C1	48.0%*
CCCN1CCN(C(=O)CNC(=O)Cn2ccc3ccccc3c2=O)CC1	i
CC1CCCCC1NC(=O)C1CCN(S(C)(=O)=O)CC1 (stereo not drawn)	i
Cc1nn(C(=O)c2ccc([N+](=O)[O-])cc2)c(C)c1Sc1ccccc1	42.0%*
COc1ccc(C2C(C(=O)N(C)c3ccc(Cl)cc3)CC(=O)N2c2ccc(OC)cc2)cc1 (stereo not drawn)	i
COc1ccc(CCNC(=O)c2c[nH]n3c(=O)c(Cc4ccc(C)cc4)c(C)nc23)cc1OC	i
COCCOc1ccc(C(=O)N[C@@H]2CN(C(=O)NC3CCCCC3)CCC[C@H]2O)cc1	i
CN(Cc1cnccn1)C(=O)CC1C(=O)NCCN1Cc1ccc(F)cc1Cl (stereo not drawn)	i
COc1ccc(NC(=O)COc2ccccc2)c([N+](=O)[O-])c1	i
CN(Cc1cc(-c2ccncc2)no1)Cc1ccc(Cl)cc1F	i
Cc1nc2ccc3nc(NC(=O)c4cccc(Br)c4)sc3c2s1	i
COc1ccc(C2=NN(S(=O)(=O)c3ccccc3)C(c3ccc(Br)cc3)C2)cc1 (stereo not drawn)	i
CN1CCN([C@H]2[C@@H]3OC[C@@H](O3)[C@@H](NC(=O)Nc3ccccc3)[C@@H]2O)CC1	35.0%*
CN(CCc1ccccn1)[C@@H]1[C@H](O)[C@H](CO)O[C@@H]1CNC(=O)c1ccco1	i
COc1cccc(-c2ccccc2NC(=O)C2CCN(Cc3cccc4ncccc34)CC2)c1	i
SMILES	ST2 IL33 inh
O=C(c1cccc(F)c1)N1CCN(CCCc2ccccc2)CC1	i
CC(C)(C)S(=O)(=O)c1ccccn1	i
CSc1ccc(C2Nc3cccc4cccc(c34)N2)cc1	31.0%*
O=C(NC[C@H]1O[C@@H](CO)[C@@H](O)[C@H]1N1CCCC1)c1ccco1	i
O=C1N=c2ccc(F)cc2=C1c1sc(Nc2ccc(F)cc2)nc1O	48.0%*
CCOc1ccc(NC(=O)Cc2ccccc2)cc1	i
CS(=O)(=O)c1ccc2nc(NC(=O)c3coc4ccccc4c3=O)sc2c1	i
CCNC(=O)NC[C@@H]1C=C(C)[C@H](CC(=O)N(C)Cc2cccnc2)C[C@H]1C(C)C	i
COc1cccc2cc(C(=O)Nc3ccc(Br)cc3)c(=O)oc12	i
O=C(O)CCCC[C@H]1SC[C@H]2NC(=O)N[C@H]21	96.0%*
O=C1C(=C(c2ccccc2)c2ccccc2)C(=O)c2ccccc21	39.0%*
OCCN(Cc1ccccc1)Cc1ccccc1	i
COc1ccc(C(C[N+](=O)[O-])Sc2ccccc2N)cc1 (stereo not drawn)	32.0%*!
COCc1cc(C)nc2sc(C(=O)c3ccccc3)c(N)c12	i
O=C(Nc1nonc1-c1nc2ccccc2[nH]1)c1ccccc1Cl	32.0%*
Cc1ccc(Nc2nc3ccccc3c(=O)s2)cc1	i
Cc1ccc(C2C3=C(CCCC3=O)Nc3nc(SCc4ccccc4)nn32)cc1 (stereo not drawn)	i
COc1ccc(CC2CN(Cc3ccco3)CCO2)cc1 (stereo not drawn)	i
Cc1ccc(C)c(-c2csc(Nc3ncccn3)n2)c1	i
NCCCCC(=O)O	i
CN(C)CCNC(=O)C1(O)c2cc(Br)ccc2NC(=O)N1c1ccccc1 (stereo not drawn)	i
O=C(Nc1c(C(=O)Nc2cccc(F)c2)oc2ccccc12)c1ccc(F)cc1	i
Cn1c(=O)c2c(nc(CN3CCN(c4ccc(F)cc4)CC3)n2CC(N)=O)n(C)c1=O	i
COc1ccc(S(=O)(=O)Nc2ccc(O)c(C)c2C)cc1	i
O=C(NCCN1CCCC1)c1ccc2c(c1)ncn2C1CCCCC1	i
SMILES	ST2 IL33 inh
N#Cc1c(N)nc2c(c1-c1ccccc1Cl)CCCCC2	i
Cc1nc2n(CCN3CCCCC3)c3ccccc3n2c1C(=O)c1cccs1	i
O=C1C(NC2CCCCC2)=C(N2CCOCC2)C(=O)c2ccccc21	73.0%*
c1ccc(C2(c3ccccc3)OC(c3cccnc3)Nc3ccccc32)cc1 (stereo not drawn)	35.0%*
Cc1cccc(-n2cc(CN3CCCN(C(=O)C4CCC4)CC3)cn2)c1	i
O=C(NCC1CCCO1)c1c[nH]c2ccc(S(=O)(=O)Nc3ccccc3F)cc2c1=O (stereo not drawn)	i
COc1ccc(C(=O)Oc2ccc3oc(C)c(C(=O)OC(C)C)c3c2)cc1OC	i
CCOc1cccc(C2C(C(=O)OC(C)CC)=C(C)NC3=C2C(=O)C(C(=O)OC)C(C)C3)c1 (stereo not drawn)	i
O=C1c2ccc([N+](=O)[O-])cc2C(=O)N1c1c[nH]c(=O)[nH]c1=O	i
C=CCNc1ccccc1C(=O)N(Cc1c(C)nn(C)c1C)C(C)C	i
OCCn1c(-c2ccc(Cl)cc2)csc1=Nc1ccccc1	61.0%*
CC(=O)Nc1sc2c(c1C#N)CCCC2	i
O=C(CC1COCCN1)NCCCn1nnc2ccccc21 (stereo not drawn)	i
CCOc1ccc(C(=O)Nc2ccc(C)c(OCc3cc(=O)n4cccc(C)c4n3)c2)cc1	i
CN1C[C@@H](NC(=O)Nc2ccccc2)C[C@H]1c1nc(-c2ccc(F)cc2)no1	i
Cc1ccc(NS(=O)(=O)c2ccc(F)cc2)cc1Cl	i
COC(=O)C1=C(C)Nc2ncnn2C1c1ccc(OCc2ccccc2)c(OC)c1 (stereo not drawn)	i
NC(=O)[C@H](Cc1ccccc1)N1CC[C@H]2CN(C(=O)C3CCCCC3)CC[C@H]2CC1=O	i
COCCN1CCCC2(CCN(Cc3cc4ccccc4o3)C2)C1=O (stereo not drawn)	i
Nc1ncnc(Nc2ccc(Oc3ccccc3)cc2)c1[N+](=O)[O-]	i
Cn1c(Br)nc2c1c(=O)n(Cc1ccccc1)c(=O)n2C	i
C(=C\c1nnc(-c2ccccc2)o1)/c1ccccc1	34.0%*
Cn1c(NCc2cc(Br)ccc2O)nc2ccccc21	i
C=CCOc1nc2c(c(=O)n(C)c(=O)n2C)n1C	i
Cc1ccccc1CCC1CCCN(C(=O)c2cc(=O)[nH]c3ccccc23)C1 (stereo not drawn)	i
SMILES	ST2 IL33 inh
O=C(CN1C(=O)S/C(=C/c2ccccc2)C1=O)Nc1ccccc1Cl	i
Cc1ccc(C(=O)c2ccc(Cl)cc2)c(N2CCCCC2)n1	i
CC1CC2c3cccc(C(=O)O)c3C(=O)N2c2ccc(F)cc21 (stereo not drawn)	32.0%*
O=c1c2cnn(-c3ccc(Cl)cc3)c2ncn1Cc1ccccc1F	i
Cc1nccn1-c1ccc(CNC(=O)[C@@H]2CCCCN2)cc1	i
CCC(=O)N1CCc2cc(Br)cc(S(=O)(=O)NCCCN(CC)CC)c21	i
C=CCn1c(-c2ccccc2)csc1=Nc1cccc([N+](=O)[O-])c1	59.0%*

Compound activity as filed in PubChem.
